AmpC inh no detg = inhibitors of E. coli AmpC beta-lactamase without detergent; P00811; AmpC nitrocefin hydrolysis, absorbance 480 nm, 0.0001% Triton; Potency, µM (highest dose often 57.1 µM), without a hit: at the top dose activity change, negative = inhibition, hits mostly inhibitors; actives 0.52% (n = 330,000); AID 485341;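 note: potency is the fitted concentration of half-maximal effect; plate controls were no compound for no effect and no enzyme for full effect; nearly all actives have a fitted effect of over 20% in size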
Target sequence (P00811 whole entry, looked up): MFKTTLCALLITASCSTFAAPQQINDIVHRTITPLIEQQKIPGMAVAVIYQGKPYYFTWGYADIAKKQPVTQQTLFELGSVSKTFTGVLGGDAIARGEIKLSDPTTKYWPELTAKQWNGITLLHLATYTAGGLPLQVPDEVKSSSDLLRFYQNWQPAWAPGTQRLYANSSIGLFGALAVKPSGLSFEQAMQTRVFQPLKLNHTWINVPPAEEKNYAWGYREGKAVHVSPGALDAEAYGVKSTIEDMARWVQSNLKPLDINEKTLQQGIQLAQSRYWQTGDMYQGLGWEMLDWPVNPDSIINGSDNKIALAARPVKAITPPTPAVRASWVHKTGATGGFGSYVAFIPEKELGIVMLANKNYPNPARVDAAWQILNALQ
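AmpC (5.3 nM in the dispensed reagent) in 20 mM phosphate pH 7.0 with 0.01% (detergent screen) or 0.0001% Triton X-100 was preincubated with compounds for 15 min at room temperature. Nitrocefin was then added from an 800 uM solution, and hydrolysis was followed at 480 nm.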
AmpC detergent = AmpC beta-lactamase inhibition with detergent present. P00811. actives 0.041% (n = 370,000). AmpC hydrolysis of nitrocefin, absorbance 480 nm, 0.01% Triton. Potency, µM (highest dose often 114 µM), for inactives: top-dose activity change, negative = inhibition, most hits filed as inhibitors;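 note: potency is the fitted concentration of half-maximal effect; 0% = no-compound wells and -100% = no-enzyme wells; nearly all actives have a fitted effect of over 25% in size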
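AmpC (5.3 nM in the dispensed reagent) in 20 mM phosphate pH 7.0 with 0.01% (detergent screen) or 0.0001% Triton X-100 was preincubated with compounds for 15 min at room temperature. Nitrocefin was then added from an 800 uM solution, and hydrolysis was followed at 480 nm.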
SARS PLpro yeast = blocks SARS-CoV papain-like protease in a yeast assay; S. cerevisiae expressing SARS-CoV PLpro, growth rescue; Potency, µM (series often up to 32.9 µM), inactives show top-dose activity, positive = growth rescue, usual class: activators; actives 0.19% (n = 330,000); calls by dose curve; note: potency is the fitted concentration of half-maximal effect; 0% is about no effect; nearly all actives have a fitted effect of over 55% in size
AMA1 RON2 block = AMA1-RON2 (P. falciparum) interaction inhibition. AlphaScreen AMA1-biotinylated RON2 peptide binding. Potency, µM (top dose mostly 58.2 µM), without a hit: top-dose activity change, negative = inhibition, actives largely listed as inhibitors. actives 0.2% (n = 360,000). AID 720542;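 note: potency is the fitted concentration of half-maximal effect; 0% = vehicle wells and -100% = peptide control; nearly all actives have a fitted effect of over 45% in size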
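AMA1 (3D7) with his tag at 25 nM final met compounds first, then biotinylated RON2 peptide at 25 nM; detection used donor plus acceptor beads, 10 µg/mL apiece, read by AlphaScreen after 30 min at room temperature.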
Cycloheximide cs = affects cycloheximide protein synthesis inhibition readout, counter-screen; max response, %; cell reporter, cycloheximide protein synthesis inhibition counterscreen; actives 12% (n = 300,000); in the data active = max response mostly above about 13%, no sharp cut-off; inactive = mostly below about 14%; note: read at 38.3 µM for the half of the compounds with a filed dose; 0% is about no effect
Shiga inhibitor = blocks Shiga toxin action in Vero cells | Vero cells, Shiga toxin protein synthesis inhibition reporter | inhibition, % at 38.7 µM | actives 9.2% (n = 290,000); in the data active = inhibition mostly above about 28%, no sharp cut-off; inactive = mostly below about 43%; note: 0% is about no effect
Active calls of the source: *; ? = inconclusive; / = no result shown; + = active, no number. This excerpt belongs to a sample that is enriched for hits. Unless noted, calls come from the whole dose curve; as a rule, active = well fitted curve in the direction sought with a large enough effect; inconclusive = small, poorly fitted or top-dose-only effect, or another doubt; inactive = no such curve, though single readings can be large; an effect the other way counts as inactive or inconclusive.

SMILES	AmpC inh no detg	AmpC detergent	SARS PLpro yeast	AMA1 RON2 block	Cycloheximide cs	Shiga inhibitor
CCc1c(C)sc(NC(=O)c2ccco2)c1C#N	-15%	-7%	-13%	14%	37*	69*
COc1cc(OC)c(C(=O)OCC(=O)NC2CCCCCCC2)cc1OC	32%	/	-5%	10%	/	/
O=C(Nc1nc2cc3c(cc2s1)OCO3)c1ccc(N2C(=O)CCC2=O)cc1	-23%	-5%	-1%	7%	0	19
CCCn1nc(C(=O)Nc2cc(S(=O)(=O)Nc3ccc(OC)cc3)ccc2O)c2ccccc2c1=O	1.6µM*	/	9%	33%	/	/
Cc1cc(NCCN2CCOCC2)n2ncc(-c3ccccc3)c2n1	-8%	-13%	2%	-3%	28*	41*
CN(C(=O)c1ccco1)c1nc2c(s1)CCCC2	-5%	-4%	-16%	-4%	31*	42*
O=C(O)c1cccc(Nc2c3ccccc3nc3ccccc23)c1	0%	-8%	-18%	-1%	107*	87*
Clc1cc(Cl)cc(C2=NC(Cc3ccccc3)CO2)c1 (stereo not given)	/	/	/	7%	/	/
CCOC(=O)c1c(NC(=O)COC(=O)c2ccccn2)sc(C(=O)N(C)C)c1C	12%	4%	1%	9%	/	/
COC(=O)c1c(NC(=O)C2CC=CCC2C(=O)O)sc(C(N)=O)c1C (stereo not given)	-28%	-10%	9%	-1%	-1	-3
CC(CCc1ccccc1)NC(=O)Cc1ccccc1 (stereo not given)	-3%	-12%	11%	-8%	-5	-9
O/N=C/c1ccn(-c2ccc(Br)cc2)c1	-22%	-6%	-3%	-18%	40*	69*
Cn1c(N)c(C(=O)COC(=O)CCCc2nc3ccccc3s2)c(=O)n(C)c1=O	143%	-12%	2%	-11%	-3	-2
COc1ccc(C(=O)N=c2sc3ccccc3n2C)cc1	17%	-10%	1%	-18%	53*	107*
Cn1cccc1/C=C1\SC(=O)N(c2ccc(O)cc2)C1=O	-28%	-6%	26%	-13%	39*	33*
COc1ccccc1OCC(=O)Nc1cccc(-c2nnc(-c3ccco3)o2)c1	9%	-12%	1%	?	36*	82*
O=C(CNC(=O)c1ccccc1)OCc1ccc([N+](=O)[O-])cc1	-19%	2%	?	-8%	2	9
Cc1cc(C(=O)Nc2cccnc2)no1	-12%	?	5%	-13%	0	11
Cc1cc(CNC(=O)C(C)n2nc(C)c([N+](=O)[O-])c2C)c2ccccc2n1 (stereo not given)	16%	5%	5%	-18%	-4	-23
CC(Cc1cccs1)NC(=S)Nc1ccc(Cl)cc1 (stereo not given)	-41%	-4%	-82%	-25%	21*	45*
CN1CCN(S(=O)(=O)c2cccc(C(=O)N(Cc3ccccc3)c3ccccc3)c2)CC1	/	/	/	-22%	/	/
Cc1cc(=O)[nH]c(SCC(=O)c2ccc(C)c(C)c2)n1	-19%	1%	-16%	-15%	13	62
COc1ccc(NC(=O)C2=CC(c3ccco3)=NS(=O)(=O)N2C)cc1	-45%	-3%	-1%	-2%	17*	25
CC1CCN(c2nnc(-c3cccs3)c3ccccc23)CC1	-14%	-9%	-1%	-30%	16*	60
CCOc1ccc(NC(=O)C(C)Sc2nnc(C)n2C)cc1 (stereo not given)	3.5µM*	?	4%	-1%	-2	15
SMILES	AmpC inh no detg	AmpC detergent	SARS PLpro yeast	AMA1 RON2 block	Cycloheximide cs	Shiga inhibitor
COc1cccc2cc(NC(=O)C3CCCCC3)c(=O)oc12	-4%	5%	-1%	-2%	16*	41
Cc1cc(C)n2nc(SCC(=O)c3ccccc3)nc2n1	-13%	-4%	-3%	-5%	14*	33
Oc1oc(-c2ccccc2)nc1/C=N/c1nccs1	-17%	?	-22%	21%	33*	+
Nc1c(Cl)ncnc1N/N=C/c1ccccn1	-5%	?	/	-22%	25*	+
COc1ccc(N2CSC3=C(C#N)C(c4cc(OC)c(OC)cc4OC)CC(=O)N3C2)c(OC)c1 (stereo not given)	4%	-13%	0%	1%	-1	33
O=C(Nc1ccc(F)cc1)C(=O)c1c(O)[nH]c2ccc([N+](=O)[O-])cc12	-28%	0%	1%	-9%	19*	26
CCC(=O)Nc1cccc(NC(=O)c2ccccc2Cl)c1	-18%	?	0%	-8%	-3	6
O=C(CS(=O)(=O)Cc1ccccc1)Nc1ccc(Br)cc1F	/	/	/	-1%	/	/
CCOC(=O)c1[nH]c2ccc(OC)cc2c1NC(=S)N1CCN(c2cccc(C)c2C)CC1	89%	-11%	2%	0%	17*	27
O=C(Cc1ccccc1Cl)c1ccccc1	/	/	/	42%	/	/
Nc1[nH]c(N=NC(=O)c2ccccc2O)c2ccccc12	-16%	-6%	16%	20%	58*	81*
Cc1ccccc1NC(=O)CSc1nnc(-c2ccccn2)o1	-16%	-3%	7%	-24%	-5	-4
Nc1nc(Nc2ccccc2F)nc(NCc2ccco2)c1[N+](=O)[O-]	-22%	10%	0%	-11%	39*	49*
CN(C)c1ccc(/C=C2/NC(=O)NC2=O)cc1	-17%	-1%	4%	-8%	25*	+
Cc1cc(C)c2cc3c(N)c(C(=O)N4CCOCC4)sc3nc2c1	-20%	7%	2%	13%	-1	-3
CC1SCC(=NOCc2ccccc2)CS1 (stereo not given)	-24%	-11%	0%	-18%	38*	114*
Cc1cccn2c(=O)cc(COc3cccc(NC(=O)c4cccc(Cl)c4)c3)nc12	/	1%	/	/	/	/
CC(C)(C)c1ccc(NC(=O)c2ccsc2)cc1	-35%	-10%	-5%	2%	28*	45*
CC(C)C(NC(=O)c1ccc(Cl)cc1)C(=O)NC1=NCCS1 (stereo not given)	-3%	-5%	-22%	-13%	-2	-1
NC(=O)COC(=O)CCCc1nc2ccccc2s1	-2%	1%	-1%	12%	1	15
O=c1nc2c(-c3ccccc3F)n[nH]n2c2ccccc12	-14%	-4%	2%	-10%	20*	80*
CCOC(=O)c1c(C)n(Cc2ccco2)c2ccc(O)cc12	/	6%	/	-15%	3	11
Cn1cc(CCC(=O)N2CCCC(CCC(=O)NCc3ccc(F)c(F)c3)C2)cn1 (stereo not given)	33%	-5%	1%	5%	17*	43*
O=C(NNc1ccccn1)C(c1ccccc1)c1ccccc1	-22%	?	0%	105%	9	17
Cc1[nH]c2ccccc2c1/C=N/NC(=O)c1cc(-c2ccncc2)nc2ccccc12	110%	2%	5%	-3%	-1	-15
